Test in all cases: NCI-60 one-dose screen, 48 h (100 = growth as untreated, 0 = no growth, -100 = all killed)
Common to all, as to settings: 10 µM unless noted

The subject of experiment [1] is SR leukemia.
Experiment [2] concerns RPMI-8226 leukemia.
In experiment [3] the test system is OVCAR-8 ovarian.
Experiment [4] deals with OVCAR-5 ovarian.
Experiment [5] has as its system OVCAR-4 ovarian.
Experiment [6] relates to SK-OV-3 ovarian.
The subject of experiment [7] is IGROV1 ovarian.
Experiment [8] concerns OVCAR-3 ovarian.
Experiment [9] concerns HS 578T breast.
The test system of experiment [10] is NCI/ADR-RES ovarian.
Experiment [11] relates to T-47D breast.
In experiment [12] the test system is BT-549 breast.
Experiment [13] has as its system MDA-MB-435 melanoma.
Experiment [14] deals with SW-620 colon.
The subject of experiment [15] is MCF7 breast.
The subject of experiment [16] is HCT-116 colon.
Experiment [17] deals with HCC-2998 colon.
Experiment [18] has as its system KM12 colon.

About 83,000 compounds went through this panel and 20% of them were active in at least one assay; those are over-represented in the sample as a whole.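 Note: values are percent growth. 100 is the growth of untreated cells, values between 100 and 0 indicate rising inhibition; between -100 and 0 indicates cell death.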 Values without a mark were called inactive. Activity calls are given as the source filed them. How the source made its calls: active means growth percent below 10; inactive means the rest.

For the compound `CC(c1ccc(-n2cccn2)cc1)c1cnc(N2CCc3ccc(C(N)=O)cc3C2)s1` (stereo not given), the growth was 53.5% in experiment [1]; 34.5% in experiment [2]; 34.9% in [3]; 92.8% in experiment [4]; 42% in experiment [5]; 68.6% in experiment [6]. Moreover, the growth in experiment [7] was 79.8%; in experiment [8], 71.5%; in [9], 100%; in experiment [10], 32.1%; in experiment [11], 2.07% (active); in experiment [12], 12%. In addition, the growth was 40.4% in [13]; 97.3% in experiment [14]; 37% in [15]; 40.6% in [16]; 80.9% in experiment [17]; 68.2% in experiment [18].
Turning to `O=C1CSC(c2ccccc2)N1c1ccccc1` (stereo not given), the growth in experiment [1] is 88%; in experiment [2], 100%; in experiment [3], 102%; in experiment [4], 103%; in experiment [5] it was 104%; in experiment [6], 100%. Besides, the growth is 112% in experiment [7]; 112% in experiment [8]; 86.8% in [9]; 100% in experiment [10]; 103% in experiment [11]; 103% in experiment [12]. Besides, the growth was 108% in [13]; 94.5% in [14]; 96.6% in experiment [15]; 99.9% in experiment [16]; 115% in experiment [17]; 98.4% in experiment [18].
Turning to `COc1cc(-c2ncn(/C=C\c3nnco3)n2)cc(C(F)(F)F)c1`, the growth in experiment [1] was 6.43% (active); in experiment [2], 76.4%; in experiment [3], 19.8%; in experiment [4], 37.9%; in [5] it was 15.4%; in experiment [6] it was 38.9%. The growth is 22.3% in [7]; -20.8% (active) in [8]; 19.3% in experiment [9]; 27.1% in experiment [10]; 28.9% in [11]; -13.8% (active) in experiment [12]. The growth in experiment [13] was 2.34% (active); in experiment [14], 14.6%; in experiment [15], 8.23% (active); in experiment [16] it was 3.16% (active); in [17], 7.01% (active); in [18], 10.7%.
Turning to `NS(=O)(=O)c1cn(-c2ncnc3nc[nH]c23)ccc1=O`, the growth is 132% in experiment [1]; 74.7% in [2]; 107% in experiment [3]; 93.1% in [4]; 95.1% in experiment [5]; 82.2% in [6]. Besides, the growth is 97.2% in experiment [7]; 103% in experiment [8]; 102% in experiment [9]; 105% in experiment [10]; 76.7% in experiment [11]; 109% in experiment [12]. Besides, the growth in [13] was 103%; in experiment [14], 95.1%; in experiment [15], 104%; in experiment [16], 94.5%; in experiment [17] it was 107%.
Consider `CNC(=O)c1cc(Oc2ccc3nc(NC(=O)Nc4cc(C(F)(F)F)cc(C(F)(F)F)c4)sc3c2)ccn1`, for which the growth in experiment [1] is -27.6% (active); in [2] it was -14.1% (active); in [3], -68.2% (active); in [4], -26.1% (active); in experiment [5] it was -77.2% (active); in [6], -58% (active). Besides, the growth in experiment [7] is -48.5% (active); in experiment [8], -76.5% (active); in experiment [9], -20.4% (active); in [10], -38.2% (active); in experiment [11], -39.6% (active); in experiment [12] it was -46.9% (active). Moreover, the growth in [13] was -13.6% (active); in [14] it was -36.1% (active); in experiment [15], 0.0531% (active); in experiment [16], -56.1% (active); in experiment [17], 5.71% (active); in experiment [18] it was -14.7% (active).
In the case of `C=CCO[C@H]1CO[C@H]2[C@@H]1OC[C@@H]2Oc1ccc(Nc2ccnc(Nc3ccc(O[C@H]4CO[C@H]5[C@@H]4OC[C@@H]5OCC=C)c(Cl)c3)n2)cc1Cl`, the growth in [1] was -1.74% (active); in [2], -32.7% (active); in experiment [3], -4.18% (active); in [4], -55.7% (active); in experiment [5], -86.7% (active); in [6], 115%. The growth in [7] was -94.1% (active); in [8], -85.5% (active); in experiment [9], -38.6% (active); in experiment [10] it was -63.6% (active); in experiment [11], -39.7% (active); in experiment [12], 32.7%. The growth in experiment [13] is -88.4% (active); in experiment [14], -58.9% (active); in experiment [15], -71.1% (active); in experiment [16], -29.7% (active); in [17] it was -93.3% (active); in experiment [18] it was -72.1% (active).
Take `O=C1C2=C(CCN(Cc3ccccc3)C2)N2CCN=C2N1Cc1ccc(C(F)(F)F)cc1`: the growth in experiment [1] was 49.5%; in [2], 19%; in experiment [3], 17%; in experiment [4], 56.9%; in experiment [5], -4.49% (active); in experiment [6] it was 21%. Further, the growth is 33% in experiment [7]; 23.9% in experiment [8]; 36% in [9]; 16.6% in experiment [10]; 24.1% in experiment [11]; 32% in [12]. Moreover, the growth is 24.4% in experiment [13]; 37% in experiment [14]; 21.2% in experiment [15]; 23% in experiment [16]; 23.9% in [17]; 39.4% in [18].
Regarding `NC(N)=N/N=C(/c1ccccc1)c1ccc(N)cc1`, the growth in experiment [1] was 88.8%; in experiment [2], 150%; in experiment [3], 108%; in experiment [4] it was 103%; in [5], 132%; in experiment [6], 99.3%. The growth in experiment [7] is 127%; in [8], 112%; in experiment [9], 150%; in experiment [10], 106%; in experiment [11], 107%; in experiment [12], 72.7%. The growth in [13] was 91.2%; in experiment [14], 111%; in experiment [15], 97%; in experiment [16], 115%; in [17], 103%; in experiment [18] it was 112%.
Turning to `O=C(NC1CCOCC1)c1ccc2c(c1)CN(c1ncc(Cc3cccc(-n4cccn4)c3)s1)CC2`, the growth is 56.2% in experiment [1]; 38.3% in [2]; 76.6% in experiment [3]; 95.1% in experiment [4]; 62.1% in experiment [5]; 78.6% in [6]. The growth in experiment [7] was 89.8%; in experiment [8], 78.4%; in experiment [9] it was 96%; in experiment [10], 63.5%; in [11], 38.9%; in experiment [12] it was 31.1%. Moreover, the growth in [13] was 76.3%; in experiment [14] it was 107%; in experiment [15], 56.9%; in experiment [16], 47.6%; in experiment [17] it was 77%.

These data come from PubChem BioAssay (NCI).
